# Reference: the supplement of paper PMC10646978
# ± gives the standard deviation.
# System: RAW-Dual (murine macrophage reporter line)
# Assay: IRF reporter (Lucia luciferase) activity fold change vs agonist alone; higher = enhanced IRF activity
# Settings: modulator concentration 10 µM; agonist: MPLA […]
# Method in brief: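 RAW-Dual murine macrophage reporter cells were seeded at 50 000 per well in 384-well plates and pre-incubated 1 hour at 37 °C with compound pin-transferred to 10 μM final. After 1 hour, a PRR agonist was added and cells incubated overnight. Supernatant NF-κB (SEAP, QUANTI-Blue, 620 nm absorbance) and IRF (Lucia luciferase, QUANTI-Luc, luminescence) signals were divided by the mean agonist-only control on the same plate to give fold change. Two replicate plates were averaged, with errors by propagation.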
row,Compound,IRF reporter
1,Nc1ncnc2c1ncn2C1OC(COP(=O)(O)O)C(O)C1O (stereo not given),1.19 ± 0.14
2,CC1=C(C(=O)OCC(F)(F)C(F)(F)F)C(c2ccccc2)NC(=O)N1 (stereo not given),1.23 ± 0.23
3,O=C(Cn1cc(S(=O)(=O)c2ccc(F)cc2)c2ccccc21)N1CCCCCC1,1.3 ± 0.48
4,Cc1ccc(Nc2cc(N3CCCCC3)c(N)c3c2C(=O)c2ccccc2C3=O)cc1,1.12 ± 0.12
5,COc1cccc(-c2cc(C(=O)N3CCC(Oc4cc(C)n(C)c(=O)c4)CC3)n(C)n2)c1,0.938 ± 0.085
6,O=C(COc1cccc2ccccc12)NCc1ccncc1,1.06 ± 0.098
7,N#Cc1nc(-c2ccc(COc3ccc(Cl)cc3)o2)oc1N1CCCCC1,1.12 ± 0.15
8,Brc1ccc(CN2C3=NCCCN3c3ccccc32)cc1.Cl,0.905 ± 0.11
9,CN1CCN(CCC=C2c3ccccc3Sc3ccc(S(=O)(=O)N(C)C)cc32)CC1,0.872 ± 0.076
10,NC[C@@H]1O[C@H](O[C@@H]2[C@@H](CO)OC(O[C@@H]3[C@@H](O)[C@H](N)C[C@H](N)[C@H]3O[C@H]3O[C@H](CN)[C@@H](O)[C@H](O)[C@H]3N)[C@@H]2O)[C@H](N)[C@@H](O)[C@@H]1O.O=S(=O)(O)O (stereo not given in full),1.11 ± 0.12
11,COc1cc2nc(N3CCN(C(=O)C4COc5ccccc5O4)CC3)nc(N)c2cc1OC (stereo not given) [Prestw-858],1.29 ± 0.13
12,Cc1ncn(CC(=O)N2CC(Oc3cccc(C(F)(F)F)n3)C2)c(=O)c1C,1.25 ± 0.097
13,COc1ccccc1C1C(C(C)=O)=C(O)C(=O)N1CCN(C)C (stereo not given),1.25 ± 0.12
14,O=C(Nc1ccc(Cl)cc1)C(Sc1ccccc1)c1ccccc1 (stereo not given),1 ± 0.081
15,CC=CCn1c(=O)c2c(nc3n2CC(C(C)(C)C)=NN3)n(C)c1=O,0.943 ± 0.099
16,CC(C)(C)c1cc(NCc2ccccn2)n2ncc(-c3ccc(Cl)cc3)c2n1,3.1 ± 0.86
17,CCC(=O)CC(O)(c1ccccc1)C(F)(F)F (stereo not given),1.01 ± 0.11
18,CCC1(CC)Cc2ccccc2C(CC(=O)N2CCOCC2)=N1.O=S(=O)(O)O,1.16 ± 0.21
19,NC(=O)c1cccnc1,0.934 ± 0.14
20,Cc1cc(=O)[nH]c(-n2nc(C)c(CCC(=O)N3CCN(C)CC3)c2C)n1,0.931 ± 0.095

row,Compound,IRF reporter
1,COc1cc2nccc(Oc3ccc(NC(=O)Nc4cc(C)on4)c(Cl)c3)c2cc1OC,1.02 ± 0.1
2,Cc1cnc(C(=O)O)c[n+]1[O-],0.926 ± 0.11
3,CCN(CC)CCCC(C)Nc1c2ccc(Cl)cc2nc2ccc(OC)cc12 (stereo not given) [Prestw-318],0.939 ± 0.22
4,O=C(CCCn1nc(-c2ccc(F)cc2)ccc1=O)Nc1cc(Cl)ccc1Cl,1.11 ± 0.18
5,CC(C)Sc1ccc(CC(=O)N2C3C=CCC2CC3)cc1 (stereo not given),1.38 ± 0.24
6,COc1cc(O)c2c(=O)cc(-c3ccc(O)cc3)oc2c1,0.798 ± 0.099
7,COCCN1C(=O)CN(C2CCN(Cc3cc(OC)cc(OC)c3)CC2)C1=O,1.13 ± 0.13
8,CC1c2cccc(O)c2C(=O)C2=C(O)C3(O)C(=O)C(C(N)=O)=C(O)C(N(C)C)C3C(O)C21.Cl (stereo not given),1.02 ± 0.12
9,CCOc1ccc(-c2ccc(=O)n(CCNS(=O)(=O)CCc3ccccc3)n2)cc1,1.3 ± 0.27
10,Cc1cc(CCNC(=O)c2cc3ccccc3s2)nn1C,0.993 ± 0.16
11,O=C(NCCN1CCOCC1)c1ccc(Cl)cc1,1.01 ± 0.078
12,COc1cc2nc(N(C)CCCNC(=O)C3CCCO3)nc(N)c2cc1OC.Cl (stereo not given),1.09 ± 0.2
13,CCCCCCOc1ccc(N2C(=O)CC(N3CCN(Cc4ccc5c(c4)OCO5)CC3)C2=O)cc1 (stereo not given),1.32 ± 0.12
14,COC(=O)C1=CN(CC2CCCO2)C=C(C(=O)OC)C1c1cccc(F)c1 (stereo not given),1.18 ± 0.16
15,COc1ccc(C2(C#N)CCC(C(=O)O)CC2)cc1OC1CCCC1 (stereo not given),1.38 ± 0.12
16,COc1ccc(N2CC(C(=O)NCc3ccccc3C(F)(F)F)CC2=O)cc1 (stereo not given),1.14 ± 0.29
17,COc1cccc2c1C(=O)c1c(O)c3c(c(O)c1C2=O)C[C@@](O)(C(=O)CO)C[C@@H]3O[C@H]1C[C@H](N)[C@H](O)[C@H](C)O1.Cl,0.127 ± 0.024
18,O=c1cc(-c2ccccc2)oc2cc(O)c(O)c(O)c12,0.967 ± 0.12
19,O=C1C(O)=C(c2ccc([N+](=O)[O-])cc2)C(=O)c2ccccc21,1.28 ± 0.23
20,CCCCOc1ccc(CC(=O)NO)cc1,0.815 ± 0.062

# System: RAW-Dual (murine macrophage reporter line)
# Assay: viability score (confluency relative to resting cells, overnight) (fraction); higher = more viable, active = viable (0.7 or more)
# Settings: modulator concentration 10 µM
# Method in brief: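 In 384-well plates, RAW-Dual macrophages received compound at a final 10 μM overnight. Two confluency masks were then made with IncuCyte software from IncuCyte images of all imaged wells. The viability score is defined as confluency relative to resting cells. Passing the cutoff required both masks to lie above 70% of resting cells.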
row,Compound,viability score
1,Nc1ncnc2c1ncn2C1OC(COP(=O)(O)O)C(O)C1O (stereo not given),0.97 (active)
2,CC1=C(C(=O)OCC(F)(F)C(F)(F)F)C(c2ccccc2)NC(=O)N1 (stereo not given),0.934 (active)
3,O=C(Cn1cc(S(=O)(=O)c2ccc(F)cc2)c2ccccc21)N1CCCCCC1,0.972 (active)
4,Cc1ccc(Nc2cc(N3CCCCC3)c(N)c3c2C(=O)c2ccccc2C3=O)cc1,0.996 (active)
5,COc1cccc(-c2cc(C(=O)N3CCC(Oc4cc(C)n(C)c(=O)c4)CC3)n(C)n2)c1,1 (active)
6,O=C(COc1cccc2ccccc12)NCc1ccncc1,1.01 (active)
7,N#Cc1nc(-c2ccc(COc3ccc(Cl)cc3)o2)oc1N1CCCCC1,0.998 (active)
8,Brc1ccc(CN2C3=NCCCN3c3ccccc32)cc1.Cl,0.96 (active)
9,CN1CCN(CCC=C2c3ccccc3Sc3ccc(S(=O)(=O)N(C)C)cc32)CC1,0.991 (active)
10,NC[C@@H]1O[C@H](O[C@@H]2[C@@H](CO)OC(O[C@@H]3[C@@H](O)[C@H](N)C[C@H](N)[C@H]3O[C@H]3O[C@H](CN)[C@@H](O)[C@H](O)[C@H]3N)[C@@H]2O)[C@H](N)[C@@H](O)[C@@H]1O.O=S(=O)(O)O (stereo not given in full),1 (active)
11,COc1cc2nc(N3CCN(C(=O)C4COc5ccccc5O4)CC3)nc(N)c2cc1OC (stereo not given) [Prestw-858],0.953 (active)
12,Cc1ncn(CC(=O)N2CC(Oc3cccc(C(F)(F)F)n3)C2)c(=O)c1C,1 (active)
13,COc1ccccc1C1C(C(C)=O)=C(O)C(=O)N1CCN(C)C (stereo not given),0.988 (active)
14,O=C(Nc1ccc(Cl)cc1)C(Sc1ccccc1)c1ccccc1 (stereo not given),1.02 (active)
15,CC=CCn1c(=O)c2c(nc3n2CC(C(C)(C)C)=NN3)n(C)c1=O,0.96 (active)
16,CC(C)(C)c1cc(NCc2ccccn2)n2ncc(-c3ccc(Cl)cc3)c2n1,0.978 (active)
17,CCC(=O)CC(O)(c1ccccc1)C(F)(F)F (stereo not given),0.996 (active)
18,CCC1(CC)Cc2ccccc2C(CC(=O)N2CCOCC2)=N1.O=S(=O)(O)O,0.829 (active)
19,NC(=O)c1cccnc1,1 (active)
20,Cc1cc(=O)[nH]c(-n2nc(C)c(CCC(=O)N3CCN(C)CC3)c2C)n1,0.994 (active)

row,Compound,viability score
1,COc1cc2nccc(Oc3ccc(NC(=O)Nc4cc(C)on4)c(Cl)c3)c2cc1OC,1 (active)
2,Cc1cnc(C(=O)O)c[n+]1[O-],1 (active)
3,CCN(CC)CCCC(C)Nc1c2ccc(Cl)cc2nc2ccc(OC)cc12 (stereo not given) [Prestw-318],0.825 (active)
4,O=C(CCCn1nc(-c2ccc(F)cc2)ccc1=O)Nc1cc(Cl)ccc1Cl,1.02 (active)
5,CC(C)Sc1ccc(CC(=O)N2C3C=CCC2CC3)cc1 (stereo not given),0.877 (active)
6,COc1cc(O)c2c(=O)cc(-c3ccc(O)cc3)oc2c1,0.997 (active)
7,COCCN1C(=O)CN(C2CCN(Cc3cc(OC)cc(OC)c3)CC2)C1=O,1.01 (active)
8,CC1c2cccc(O)c2C(=O)C2=C(O)C3(O)C(=O)C(C(N)=O)=C(O)C(N(C)C)C3C(O)C21.Cl (stereo not given),0.992 (active)
9,CCOc1ccc(-c2ccc(=O)n(CCNS(=O)(=O)CCc3ccccc3)n2)cc1,0.995 (active)
10,Cc1cc(CCNC(=O)c2cc3ccccc3s2)nn1C,0.997 (active)
11,O=C(NCCN1CCOCC1)c1ccc(Cl)cc1,0.992 (active)
12,COc1cc2nc(N(C)CCCNC(=O)C3CCCO3)nc(N)c2cc1OC.Cl (stereo not given),0.996 (active)
13,CCCCCCOc1ccc(N2C(=O)CC(N3CCN(Cc4ccc5c(c4)OCO5)CC3)C2=O)cc1 (stereo not given),0.991 (active)
14,COC(=O)C1=CN(CC2CCCO2)C=C(C(=O)OC)C1c1cccc(F)c1 (stereo not given),0.954 (active)
15,COc1ccc(C2(C#N)CCC(C(=O)O)CC2)cc1OC1CCCC1 (stereo not given),1.02 (active)
16,COc1ccc(N2CC(C(=O)NCc3ccccc3C(F)(F)F)CC2=O)cc1 (stereo not given),1 (active)
17,COc1cccc2c1C(=O)c1c(O)c3c(c(O)c1C2=O)C[C@@](O)(C(=O)CO)C[C@@H]3O[C@H]1C[C@H](N)[C@H](O)[C@H](C)O1.Cl,0.372 (inactive)
18,O=c1cc(-c2ccccc2)oc2cc(O)c(O)c(O)c12,0.992 (active)
19,O=C1C(O)=C(c2ccc([N+](=O)[O-])cc2)C(=O)c2ccccc21,1 (active)
20,CCCCOc1ccc(CC(=O)NO)cc1,0.999 (active)
